CHOP inhibitor: inhibitors of CHOP promoter induction, primary screen, cell-based, unfolded protein response, luciferase reporter; CHO-K1 CHOP-promoter luciferase, tunicamycin-induced, 15-18 h; hit rate 3.8% among 220,000; inhibition, % at 10 µM;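 active means compounds that reduced the stress-induced luciferase reporter signal by more than about 70% of percent inhibition, limit read from the data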;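 further: 0% = tunicamycin plus vehicle and 100% = wells without tunicamycin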
RAM inhibit: inhibitors of the yeast RAM network, primary screen, dse1pr::URA3 reporter, 5-FOA selection; S. cerevisiae dse1pr::URA3 reporter, 5-FOA growth OD615, 2 d; analog-sensitive cbk1-as2 kinase mutant strain; inhibition, % at 50 µM; hit rate 1.8% among 190,000; AID 868, 2007;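 active means inhibition above a set limit, 3 SD over mean compound inhibition, cut at about 8.4% in these data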;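 further: 0% = DMSO-only wells with no growth and 100% = 10 µM 1-NA-PP1 full growth; inhibition rescues growth on 5-FOA so higher OD means more RAM inhibition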
L major viab: Leishmania major promastigote growth inhibition, primary screen; Leishmania major promastigotes, resazurin fluorescence viability; inhibition, % at 10 µM; hit rate 9% among 200,000; in the data active means inhibition above about 50%;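 further: promastigotes grown with compound for 44 hours at 28 °C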
WT yeast gro inh: growth inhibition of WT strain, primary screen, mitochondrial fusion inhibitor project, WT and mutant strains, chemical genetic | mitochondrial fusion phenotypic screen | inhibition, % at 10 µM | AID 1362, 2008 | hit rate 2.1% among 190,000; in the data active means inhibition above about 58%; tested in S. cerevisiae
Active calls of the source: *. An excerpt weighted towards active compounds, which were near 13% of everything screened.

Screening COc1ccc(OC)c(-c2csc(NC(=O)Cn3[nH]c(=O)c4ccccc4c3=O)n2)c1 returned CHOP inhibitor -37.4, RAM inhibit 2.5, L major viab 4.3 and WT yeast gro inh -43.4.
Screening COc1ccc(NC(=O)C2C(c3ccccc3)C2(Cl)Cl)cc1 (centres undefined) returned CHOP inhibitor 12.4.
For CC(NCc1ccccc1Cl)C(=O)Nc1ccc(C#N)cc1 (centres undefined) the results were CHOP inhibitor 2.5, RAM inhibit 1.8, L major viab -2.0 and WT yeast gro inh -3.7.
For Cc1ccnc(N/N=C/c2ccco2)n1 the results were CHOP inhibitor 7.7, RAM inhibit -0.5, L major viab -6.2 and WT yeast gro inh -3.6.
Cc1cccc(N2CCN(CC(=O)Nc3nccs3)CC2)c1C was read as CHOP inhibitor 9.7, RAM inhibit 0.4, L major viab 4.8 and WT yeast gro inh -23.0.
Screening O=C(Nc1ccccc1)c1ccc(Nc2c([N+](=O)[O-])cc([N+](=O)[O-])c3ccccc23)cc1 returned CHOP inhibitor 58.1, RAM inhibit 3.8, L major viab 78.3* and WT yeast gro inh -0.1.
Screening CNC(=O)c1cc(Nc2nnc(-c3ccc(O)cc3)c3ccccc23)ccc1OC returned CHOP inhibitor -9.1, RAM inhibit 0.8, L major viab -2.4 and WT yeast gro inh -3.0.
For Cc1nnc(C)c2c(C)n(-c3ccccc3N)c(C)c12 the results were CHOP inhibitor -14.1, RAM inhibit 0.6, L major viab -0.2 and WT yeast gro inh -1.7.
Screening C=CCNC(=O)/C(C#N)=C/c1cn(-c2ccccc2)nc1-c1cccs1 returned CHOP inhibitor 43.3, RAM inhibit 3.7, L major viab 6.9 and WT yeast gro inh 0.7.
CC(C)[C@H](NC(=O)c1ccccc1Cl)C(=O)Nc1nc(-c2ccccn2)cs1 was read as CHOP inhibitor 32.8, RAM inhibit 0.8, L major viab 99.1* and WT yeast gro inh 39.7.
Cc1nc2ccccc2c(=O)n1/N=C/c1cn(-c2ccccc2)nc1-c1cccs1 was read as CHOP inhibitor -18.5, RAM inhibit -0.9, L major viab 56.4* and WT yeast gro inh 25.0.
C#CCn1c(=NC(=O)c2cccs2)sc2cccc(OCC)c21 was read as CHOP inhibitor 12.5, RAM inhibit 2.5, L major viab 3.9 and WT yeast gro inh 1.4.
Screening CCCCCC(=O)Nc1cccc(-c2nc3ncccc3o2)c1 returned CHOP inhibitor 22.7, RAM inhibit -0.3, L major viab 66.6* and WT yeast gro inh 2.7.
For COc1ccc(/C=C/c2cc(-c3ccc(C)cc3)o[n+]2C)cc1 the results were CHOP inhibitor 20.4, RAM inhibit 1.6, L major viab 100.5* and WT yeast gro inh 58.3*.
`CN(C(=S)NC(=O)C1(C)CC1(Cl)Cl)c1ccccc1` (centres undefined) gave CHOP inhibitor 19.8, RAM inhibit 1.1, L major viab -4.4 and WT yeast gro inh -3.8.
`CCn1c(=N)c(C(N)=O)cc2c(=O)n3cccc(C)c3nc21` gave L major viab 99.8*.
For CCc1nc2ccccc2c(=O)n1NC(=O)c1c(O)c2ccccc2n(CC)c1=O the results were CHOP inhibitor 14.4, RAM inhibit 1.8, L major viab 0.4 and WT yeast gro inh 22.8.
Cc1ccc(-c2cc(Cc3ccccn3)c(=O)[nH]n2)cc1 was read as CHOP inhibitor 9.7.
`Cc1ccc(S(=O)(=O)N2CCN(c3nc4ccccc4nc3-n3nc(C)cc3C)CC2)cc1` gave CHOP inhibitor 73.2*, RAM inhibit 1.3, L major viab 20.1 and WT yeast gro inh 19.0.
`CCOC(=O)N1CCN(C(=O)c2cc3c(s2)-c2ccc(Cl)cc2S(=O)(=O)C3)CC1` gave CHOP inhibitor 15.2, RAM inhibit 3.2, L major viab -3.6 and WT yeast gro inh -6.8.
Screening Cn1c(=O)c2c(nc(CN3CCc4ccccc4C3)n2Cc2cccc(Cl)c2)n(C)c1=O returned CHOP inhibitor 46.8, RAM inhibit 0.5, L major viab 56.2* and WT yeast gro inh 5.6.
CSc1ccc(CN2CCCC(CNC(=O)c3ccc(F)cc3)C2)cc1 (centres undefined) was read as CHOP inhibitor 16.1, RAM inhibit 0.3, L major viab 84.1* and WT yeast gro inh 5.4.
`CCCCC(=O)Nc1nn(C)c2nc3c(C)cccc3cc12` gave CHOP inhibitor 76.3*, RAM inhibit 5.3, L major viab -1.5 and WT yeast gro inh -16.6.
O=C(O)c1cccc(COc2ccc3c(c2)CCC3)c1 was read as CHOP inhibitor 93*.
Screening OC(CN1CCN(Cc2ccccc2)CC1)c1ccc(F)cc1 (centres undefined) returned CHOP inhibitor -12.6, RAM inhibit -0.7, L major viab 95.9* and WT yeast gro inh 8.0.
For O=C(COC(=O)c1cc(S(=O)(=O)N2CCCCC2)ccc1N1CCOCC1)NC1CCS(=O)(=O)C1 (centres undefined) the results were CHOP inhibitor -3.5, RAM inhibit 1.0, L major viab -5.6 and WT yeast gro inh -18.7.
Screening Cc1ccc(SC(=O)COc2ccccc2C)cc1 returned CHOP inhibitor 74.9*, RAM inhibit -0.1, L major viab -10.8 and WT yeast gro inh 25.6.
O=C1CSC(c2cccc(Cl)c2Cl)N1c1ccccn1 (centres undefined) was read as CHOP inhibitor 24.7, RAM inhibit 1.4, L major viab 90.7* and WT yeast gro inh 37.7.
COc1ccc(-n2nnnc2SCC(=O)Nc2ccccc2N2CCOCC2)cc1OC was read as CHOP inhibitor 10.2, RAM inhibit 0.6, L major viab 92.7* and WT yeast gro inh 3.4.
`O=C(Cc1ccccc1)Nc1ccc(C(=O)O)cc1` gave CHOP inhibitor -10.6, RAM inhibit 1.4, L major viab -7.0 and WT yeast gro inh -3.3.
Screening COc1cccc(CC(Cc2nc3ccccc3[nH]2)c2nc3ccccc3[nH]2)c1 (centres undefined) returned CHOP inhibitor -26.8, RAM inhibit 0.2, L major viab 68.5* and WT yeast gro inh -3.0.
CC(C)(Oc1ccc(Cl)cc1)C(=O)N1CCC(C(N)=O)CC1 was read as CHOP inhibitor -7.6, RAM inhibit -0.1, L major viab 1.2 and WT yeast gro inh 2.6.
Screening Cc1ccc(Nc2nnc(C3C(=O)N(C)C4(C)CC3c3cc(Br)ccc3O4)s2)cc1 (centres undefined) returned CHOP inhibitor 61.4, RAM inhibit 0.8, L major viab 68.8* and WT yeast gro inh 55.1.
Screening COCCNC(=O)c1ccc(CN2CCc3ccccc3C2)cc1 returned CHOP inhibitor -10.2, RAM inhibit 0.0, L major viab -4.0 and WT yeast gro inh -6.7.
Screening Cc1ccc(Cl)cc1N1CCN(Cc2cc(=O)n3ccsc3n2)CC1 returned CHOP inhibitor 6.9, RAM inhibit 4.6, L major viab 4.5 and WT yeast gro inh 10.1.
`O=C(c1ccccc1Nc1ccc(SC(F)F)cc1)N1CCCCCC1` gave CHOP inhibitor 86.5*, RAM inhibit 8.0, L major viab 7.0 and WT yeast gro inh 42.1.

Bioassay records from PubChem BioAssay.
